# High-throughput results from PubChem BioAssay.
# An excerpt weighted towards active compounds, which were near 0.78% of everything screened.
# C1s block: human complement C1s inhibition; P09871; actives 0.16% (n = 62,000); mean inhibition % of two 10-compound mixtures (active compounds read high), % at 5 µM (by protocol); AID 538; purified C1s, fluorogenic AMC substrate, pooled mixtures;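 active = inhibition above 20% in each of the two 10-compound mixture wells holding the compound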;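 also: 0% = enzyme wells lacking compound mixture and 100% = no-enzyme blank wells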
# Target sequence (P09871 16-437 limits assumed): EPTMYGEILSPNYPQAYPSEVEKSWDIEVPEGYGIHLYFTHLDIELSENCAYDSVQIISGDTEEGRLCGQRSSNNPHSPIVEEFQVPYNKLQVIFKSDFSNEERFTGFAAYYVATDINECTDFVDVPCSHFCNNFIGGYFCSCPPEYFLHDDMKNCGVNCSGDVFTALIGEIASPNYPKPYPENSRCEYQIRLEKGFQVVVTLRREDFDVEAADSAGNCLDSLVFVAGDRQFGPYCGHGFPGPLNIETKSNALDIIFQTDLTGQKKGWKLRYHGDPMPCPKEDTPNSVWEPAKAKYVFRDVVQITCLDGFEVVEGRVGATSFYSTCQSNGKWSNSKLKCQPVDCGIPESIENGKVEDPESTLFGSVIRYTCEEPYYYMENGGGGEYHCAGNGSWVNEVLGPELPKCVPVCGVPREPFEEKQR
# Target sequence (P09871 438-688 limits assumed): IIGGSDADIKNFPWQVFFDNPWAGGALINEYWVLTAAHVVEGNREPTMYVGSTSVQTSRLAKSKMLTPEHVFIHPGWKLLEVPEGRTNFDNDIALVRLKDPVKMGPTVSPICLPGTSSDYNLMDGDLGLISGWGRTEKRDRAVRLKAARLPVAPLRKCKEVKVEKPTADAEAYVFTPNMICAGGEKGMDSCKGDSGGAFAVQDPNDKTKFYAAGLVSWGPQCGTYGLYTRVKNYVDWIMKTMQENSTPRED
# ROCK2 inh: blocks human Rho kinase 2 activity | O75116 | purified ROCK2, Kinase-Glo ATP depletion luminescence | inhibition, % at 6 µM | actives 0.35% (n = 60,000) | AID 604;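 active = inhibition above the screen-wide mean inhibition plus 3 SD, cut at about 18% in these data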;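 also: plate controls were DMSO wells for no effect and Y-27632 control wells after no-enzyme background subtraction for full effect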
# Cathepsin G inh: blocks human cathepsin G enzyme activity; P08311; purified enzyme, AMC-tetrapeptide fluorescence, pooled mixtures; inhibition, % at 5 µM (by protocol); actives 0.2% (n = 62,000);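 active = inhibition above 20% in each of the two mixture wells holding the compound; inactive = inhibition of 20% or less in either well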;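 also: 0% = enzyme control without mixture and 100% = blank lacking enzyme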
# PKA inh: PKA (human) kinase inhibition. PKA Kemptide phosphorylation, Kinase-Glo ATP luminescence. actives 0.1% (n = 65,000). inhibition, % at 6 µM;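 active = inhibition above the screen-wide mean inhibition plus 3 SD, cut at about 21% in these data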
# FXIIa inh mix: factor XIIa (human) inhibition, mixture screen; P00748; purified FXIIa, fluorogenic substrate, pooled mixtures; inhibition, % at 5 µM; actives 0.2% (n = 62,000); AID 684;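 also: 0% = enzyme without compound and 100% = no enzyme blank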
# FXIa inh mix: blocks human factor XIa in pooled compound mixtures; P03951; purified FXIa, fluorogenic substrate; inhibition, % at 5 µM; actives 0.19% (n = 62,000); AID 680;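 also: each value is inhibition by a whole ten-compound pool holding the compound; 0% = enzyme with no mixture and 100% = wells lacking enzyme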
# An asterisk follows results filed as active; x = no result given. Rule as the data show it, unless noted: active = inhibition above about 20% (passing the limit was not always enough); inactive = the rest.
SMILES,C1s block,ROCK2 inh,Cathepsin G inh,PKA inh,FXIIa inh mix,FXIa inh mix
CCC(=O)Nc1ccc2nc(C)n(CC(=O)Nc3ccccc3)c(=O)c2c1,-6,-1,1,1,6,5
O=C(Nc1ccc(N2CCOCC2)cc1)Nc1ccc2nc(-c3ccco3)c(-c3ccco3)nc2c1,13,42*,15,4,-16,10
COc1ccc(-c2cc(C(=O)NCc3ccccc3)no2)cc1OC,-11,6,11,8,1,8
CN(C(=O)c1cccc(N2C(=O)C3CC=CCC3C2=O)c1)C1CCCCC1 (stereo unspecified),3,21*,8,9,8,5
CCCNC(=O)c1nc2ncc(Br)cn2n1,-33,1,3,6,-15,3
O=C(OCn1nnc2ccccc2c1=O)C1=COCCO1,-83,3,-5,3,-16,0
CCC1CCCCN1c1nc2c(c(=O)n(C)c(=O)n2C)n1CCSc1nc2ccccc2o1 (stereo unspecified),-43,2,-11,-2,1,4
CC(=O)Nc1ccc(NS(=O)(=O)c2ccc(Cl)c(C(=O)O)c2)cc1,-18,5,-2,10,7,4
Cc1cc(S(=O)(=O)NCc2cccnc2)ccc1-n1cnnn1,17,0,9,1,-8,7
O=C(NCCN1CCOCC1)c1cc2ccccc2o1,5,x,-1,3,34*,9
COc1ccccc1Oc1ccc(S(=O)(=O)NCc2ccccn2)cc1,-10,x,-9,-3,4,-1
CN(C)CCCNC(=O)CC(c1ccccc1)c1ccccc1O (stereo unspecified),-5,2,2,-3,7,6
CCOC(=O)CN1C(=O)C(CC)Oc2ccc(Cl)cc21 (stereo unspecified),6,x,6,4,9,2
Cc1cc(C)c2c(CC(=O)NCc3ccco3)coc2c1,21*,-5,10,-3,2,7
N#CC1=C(N)Oc2cc(O)ccc2C1c1ccncc1 (stereo unspecified),10,21*,10,10,8,4
CN1CCN(c2ccccc2NS(=O)(=O)c2ccc3c(c2)CCN3C(=O)C2CCC2)CC1,16,4,10,8,-3,4
O=C(CC(NS(=O)(=O)c1ccc(Cl)cc1)c1ccco1)NCc1ccco1 (stereo unspecified),15,7,10,12,70*,4
CCOc1ccc2nc3ccc4[nH]onc4c3c2c1,-15,17,-2,35*,11,-3
N#Cc1c(/N=C/c2ccco2)sc2c1CCCCC2,-9,25*,9,6,-4,-4
CC(C)(C)NCCCCOc1ccc(F)cc1,-1,8,-2,8,26*,0
COc1ccc(-c2cc(C(=O)NCc3ccc(Cl)cc3)no2)cc1OC,7,5,55*,5,9,14
CN(C)S(=O)(=O)c1cccc(COC(=O)C2=COCCO2)c1,11,6,12,12,21*,6
N#CC1=C(N)Oc2cc(O)ccc2C1c1cccs1 (stereo unspecified),-1,4,1,0,3,8
O=C(c1ccco1)N1CCN(S(=O)(=O)c2ccc(S(=O)(=O)NC3CCCCC3)cc2)CC1,71*,-2,9,4,9,2
C=CCn1c(SCC(=O)N2CCOCC2)nc(O)c(Cc2ccccc2)c1=O,-35,5,3,12,4,-10
SMILES,C1s block,ROCK2 inh,Cathepsin G inh,PKA inh,FXIIa inh mix,FXIa inh mix
Cn1c(=O)c2c(nc(Br)n2Cc2ccc3ccccc3c2)n(C)c1=O,x,10,x,5,x,x
Brc1ccc2[nH]ncc2c1,1,30*,2,12,8,4
CCCC(=O)N1CCN(c2nc(CC(C)C)c3c(c2C#N)CCC3)CC1,x,6,x,8,x,x
O=C(O)CSCc1ccc(Cl)cc1,11,2,13,1,65*,5
CCN(CC)c1ccc(NC(=O)CN2C(=O)CSc3ncccc32)c(C)c1,12,0,29,-6,0,23*
Cc1cc(OCC(=O)N2CCOCC2)ccc1NC(=O)C1CCCCC1,-1,-1,8,3,-2,1
Cc1ccc(C2c3c(oc4ccccc4c3=O)C(=O)N2c2nnc(C)s2)o1 (stereo unspecified),x,9,x,10,x,x
CCC1(COC(=O)Nc2cccc(Cl)c2)COC1,-12,4,-4,-3,-18,2
CCCOc1ccc(N2C(=O)CC(N3CCN(c4ccccc4OC)CC3)C2=O)cc1 (stereo unspecified),-4,1,4,-8,0,5
